# PP5 primary = PP5 phosphatase inhibitors, primary screen, biochemical, fluorescence; inhibition, % at 6.7 µM; Serine/threonine-protein phosphatase 5 (Homo sapiens), P53041; 320,000 compounds, 0.18% hits; purified PP5c, OMFP substrate fluorescence;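 active = inhibition above the campaign's mean inhibition across all tested compounds plus 3 SD, cut at about 9.5% in these data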;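 note: 0% = DMSO only and 100% = 100 µM cantharidin control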
# SKKanGAS inh = S. pyogenes SKKanGAS growth inhibitors in kanamycin, primary screen, streptokinase expression inhibitor project, SKKanGAS strain, BacTiter-Glo luminescence. 300,000 compounds, 1.3% hits. inhibition, % at 7.5 µM. 6 h. AID 1662, 2009;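 active = mean replicate score, as percent of positive control median, at least 50; inconclusive = mean below 50 but one replicate at or above 50; inactive = mean and every replicate below 50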;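 note: strain carries kanamycin resistance gene driven by streptokinase promoter and grows in 40 µg/ml kanamycin; loss of luminescence reflects streptokinase promoter inhibition or plain growth inhibition; 0% = median of DMSO wells and 100% = positive control at its reference dose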
# Beta apoptosis = inhibitors of cytokine-induced beta cell apoptosis, primary screen, luminescence; INS-1E cytokine-induced death, ATP luminescence, 48 h; percent of positive-control rescue, neutral wells zero; 300,000 compounds, 0.8% hits; protection from apoptosis, % (test concentration not listed);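 active = Every replicate reaches about 75%, or at least half do and their mean reaches it too, limit read from the data; inconclusive = At least half of replicates reach the limit but their mean does not; inactive = Under half of replicates reach the limit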;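 note: 0% = cytokine-treated negative control wells and 100% = positive control rescue; higher means more ATP so stronger rescue from cytokine killing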
# CSC inhib = cancer stem cell viability inhibitors, primary screen, luminescence; 300,000 compounds, 1.1% hits; inhibition, % at 7.5 µM; AID 2717, 2010; cancer stem cell-like cells viability; in the data active = inhibition above about 75%; inconclusive = no clear call, values can overlap the other calls; tested in HMLE shEcad cells
# PP1 counter = PP1-alpha phosphatase inhibitors, primary screen, counter-screen for PP5 inhibitor project, biochemical, fluorescence, OMFP substrate, single point | Serine/threonine-protein phosphatase PP1-alpha catalytic subunit (Homo sapiens), P62136 | purified PP1alpha | inhibition, % at 6.7 µM | 320,000 compounds, 0.9% hits | AID 2235, 2010;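 active = inhibition above the mean inhibition of all tested compounds plus 3 SD, computed separately for each screening campaign, cut at about 15% in these data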
# Target sequence (P62136 whole entry, looked up): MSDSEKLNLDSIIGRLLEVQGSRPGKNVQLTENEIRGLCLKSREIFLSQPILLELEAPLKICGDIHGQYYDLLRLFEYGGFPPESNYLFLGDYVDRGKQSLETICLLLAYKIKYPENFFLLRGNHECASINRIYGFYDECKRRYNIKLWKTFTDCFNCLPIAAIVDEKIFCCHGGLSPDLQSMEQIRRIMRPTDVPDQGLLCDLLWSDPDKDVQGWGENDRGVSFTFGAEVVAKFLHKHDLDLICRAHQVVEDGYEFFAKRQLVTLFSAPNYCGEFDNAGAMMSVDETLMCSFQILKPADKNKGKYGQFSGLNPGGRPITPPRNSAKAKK
# Active calls of the source: *; ? = inconclusive; nt = not tested or not shown. A selection: hits, their analogues and other compounds. The true share with any hit is near 3.1%.
SMILES,PP5 primary,SKKanGAS inh,Beta apoptosis,CSC inhib,PP1 counter
CCOC(=O)c1ccc(NC(=O)CC2S/C(=N/N=C/c3c[nH]c4ccccc34)NC2=O)cc1 (stereo not given),2,65*,-6,88*,6
COc1ccccc1NS(=O)(=O)c1cc(-c2cnc(C3CC3)o2)ccc1C,2,-5,7,-7,-1
Cc1cccc(N2CCN(C(=O)Cc3ccc(-n4c(=O)[nH]c5ccsc5c4=O)cc3)CC2)c1C,1,14,10,nt,3
O=C(NCc1ccccc1)c1ccc2ccccc2n1,0,7,-3,0,-2
COc1cccc(-c2sc3ccccc3c2-c2ccc(OCCN3CCCC3)cc2)c1,nt,nt,5,104*,nt
CC1=C(CO)C(=O)OC([C@@H](C)C2CC[C@H]3C4C[C@H]5O[C@]56[C@@H](O)C=CC(=O)[C@]6(C)C4CC[C@]23C)C1 (stereo not given in full),2,2,109*,99*,-6
Cc1cc(C(=O)N/N=C/c2cccc([N+](=O)[O-])c2)c2ccccc2n1,-1,0,-2,-1,-9
Cc1ccc(/C=N/NC(=O)CSc2nc3ccccc3s2)o1,0,-2,-2,10,3
O=[N+]([O-])c1ccc(O)c(-c2nc(-c3ccccc3)c(-c3cccs3)[nH]2)c1,1,102*,49,100*,-1
CCc1nnc(NC(=O)C(NC(=O)c2ccccc2Cl)C(C)C)s1 (stereo not given),3,-1,-6,-6,-3
CCN(CC)S(=O)(=O)c1ccc(OC)c(NC(=O)c2cccs2)c1,2,16,-3,-6,-1
O=Cc1ccc(OC2OCCOC2Oc2ccc(C=O)cc2)cc1 (stereo not given),-1,0,-2,-13,-2
COc1cccc(N=Nc2c(N)[nH]n3c(=O)c4c(nc23)CCCC4)c1,2,16,22,18,17*
COc1ccc2nc(C)cc(SCC(=O)N/N=C/c3ccccc3)c2c1,0,1,-16,4,-4
Cc1cc(C)n(-c2nc(NCCCN(C)C)c3c4c(sc3n2)CCCC4)n1,-2,0,36,2,-4
Cn1c(=O)c2c(nc(SCc3ccccc3)n2Cc2ccc(Cl)cc2)n(C)c1=O,2,80*,21,-15,3
Clc1cc2cccnc2c2ncccc12,1,nt,87*,121*,10
COc1ccc(C(=O)N2CCN(c3cccc(Cl)c3)CC2)cc1,1,2,-7,-5,-3
O=C(CN1CCNCC1)NCCSc1ccc(Cl)cc1,2,-2,-7,nt,-2
CC(=O)/C(=N/Nc1ccc(Br)cc1)N1CCCc2ccccc21,1,51*,-2,40,-1
O=c1cc(-c2ccccc2)[nH]n1-c1nc2ccccc2[nH]1,0,14,34,112*,17*
CN(C)c1ccc(-c2cc([C@H]3[C@@H]4C=CCC[C@@]4(C)C(=O)N3Cc3ccccc3)ccc2F)cc1,4,30,-1,104*,6
c1ccc(CNc2c3ccccc3nc3ccccc23)cc1,0,-3,98*,52,0
COc1cc(CN2CCCC(N3CCN(c4ccc(F)cc4)CC3)C2)ccc1F (stereo not given),3,1,-1,19,1
CCOC(=O)c1nn(-c2ccccc2C)c(=O)cc1OCC(=O)Nc1cccc(OC)c1,-1,44,-2,12,0
SMILES,PP5 primary,SKKanGAS inh,Beta apoptosis,CSC inhib,PP1 counter
O=C(c1ccc(S(=O)(=O)N2CCOCC2)cc1)N1CCOCC1,0,5,nt,-25,-4
CCOCCCN(C(=O)Cn1nnc(-c2ccc(C)o2)n1)C(C(=O)NC1CCCC1)c1ccc(C)o1 (stereo not given),nt,6,nt,nt,nt
CCN1CCN(C(=S)Nc2sc(C)c(-c3ccccc3)c2C(=O)OC)CC1,5,6,3,90*,1
CC1(C)Cc2ccccc2-c2c1c(=O)n(Cc1ccccc1)c1nnnn21,2,60*,17,46,-9
O=C(COc1ccccc1-c1ccccc1)N/N=C/c1ccncc1,3,3,-5,-12,2
Cc1cc(C)c2c(c1)/C(=N\N=c1\sc3ccccc3n1C)C(=O)N2,-1,13,13,14,-3
Cc1nn(-c2ccc(N3CCOCC3)nn2)c(C)c1CCC(=O)Nc1ccc(F)cc1,1,2,1,-1,-3
Cc1oc2cc3oc(=O)c(CCC(=O)N(C)CC(=O)O)c(C)c3cc2c1C,4,-1,3,-21,-1
Cc1ccc(S(=O)(=O)N2CCCCC2c2cccnc2)c(C)c1C (stereo not given),0,-13,98*,15,-1
CCOc1ccc(-n2c(-c3ccc(Br)cc3)c[n+]3c2CCCCC3)cc1,0,-13,118*,-9,-1
CCn1cc(C(=O)NCc2ccco2)c(=O)c2cc(S(=O)(=O)N3CCC(C)CC3)ccc21,2,-1,6,5,1
CC(C)CC(=O)O/N=C1\C(=O)N(Cc2ccc(Cl)cc2)c2ccc([N+](=O)[O-])cc21,3,19,22,nt,17*
COc1ccc(/C=N\NC(=O)c2ccccc2F)cc1COc1ccc(F)cc1F,3,4,11,71,5
O=C(CNc1cccc(F)c1)N1CCc2ccccc2C1,2,-2,-9,-3,3
COC(=O)NNC(=O)c1ccc(Cl)cc1Cl,1,-6,2,-8,-4
COc1ccc(/C=C(/CC(=O)NCc2ccc(Cl)cc2)c2nc3ccccc3s2)cc1,2,1,16,-10,15*
Fc1ccc(/C=N/N2CCN(Cc3ccccc3)CC2)cc1,-2,6,-5,-5,-4
CCCOc1ccc(C(=O)NNC(=S)NC(=O)c2ccco2)cc1,3,104*,20,34,6
CC(C)(C)C1CC=C2C(C#N)=C(N)C(C#N)(C#N)C(c3cccs3)C2C1 (stereo not given),6,54*,-5,-3,0
Cc1nn(-c2ccccc2)nc1C(=O)c1c(C)[nH]n(-c2ccccc2)c1=O,-2,61*,-4,37,-1
CN1/C(=C\C(=S)NC(=O)c2ccccc2Cl)C(C)(C)c2ccccc21,6,5,100*,57,4
O=C(COc1ccc(Cl)cc1Cl)NNC(=S)NC(=O)c1ccco1,-2,95*,0,28,5
COc1ccc2c(c1)sc1nc(-c3ccccc3)cn12,5,19,35,91*,3
CCCNS(=O)(=O)c1ccc(OCC(=O)N2CCCC2)cc1,0,-5,2,-7,-2
O=C(N/N=C\c1c(O)ccc2ccccc12)c1cncc(Br)c1,-4,106*,88*,98*,13
CC(=O)OCC1=C(C(=O)O)N2C(=O)C(NC(=O)c3ccc(F)cc3)C2SC1 (stereo not given),-2,90*,-4,-8,-6
Cc1ccc(-c2c(C#N)c(N)n3c(nc4ccccc43)c2C#N)cc1,1,52*,80*,71,1
COc1cc(SC)ccc1C(=O)Nc1nc2ccccc2[nH]1,0,107*,106*,-5,-1
c1ccc(-c2onc(-c3ccco3)c2-c2ccc3[nH]ccc3c2)cc1,5,?,-2,120*,-3
